Assay results published in PubChem BioAssay AID686979 (National Center for Advancing Translational Sciences (NCATS), 2013).
Out of some 420,000 compounds screened, about 50,000 (12%) were called active. Another 26% or so got no clear call; they are omitted. Shown is part of a subset that was picked to be rich in actives. Where a call stands in place of a potency, no number is given. A number with no mark means an inactive call. Calls follow the shape of the dose curve; as a rule, active = well fitted inhibition curve with a large enough effect; inconclusive = small, poorly fitted or top-dose-only effect; inactive = flat fitted curve, though single readings scatter.

Test: qHTS for Inhibitors of human tyrosyl-DNA phosphodiesterase 1 (TDP1): qHTS in cells in presence of CPT; also: nearly all actives have a fitted effect of over 55% in size
Details: chicken DT40 Tdp1-/-;hTDP1 cells + 20 nM CPT, ATP luminescence, 48 h; series mostly up to 46.2 µM
How it was run: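 Cell growth measured by CellTiter-Glo luminescence after a minimum 48 h, 37 C compound exposure with 20 nM CPT in Tdp1-knockout DT40 cells stably expressing hTDP1, seeded 400/well; qHTS titration format.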
Potency is read from the fitted curve at half-maximal effect.

Structure (SMILES)	Potency	activity change, negative = growth inhibition
CCC(=O)Nc1ccc(C(=O)Nc2ccc3c(c2)C(=O)N(CC2CCCO2)C3=O)cc1 (stereo not drawn)	inactive	
Cn1nc(C(=O)OCC(=O)N(Cc2ccccc2)C(C)(C)C)c2ccccc2c1=O	inactive	
O=C(NNC(=O)c1ccc(Cl)nc1)c1ccc(Br)cc1	inactive	
Cc1cc(-c2ccnc(-n3ncc(C(=O)NCCc4ccncc4)c3C)n2)c(C)s1		-1.95% [at 9.04 µM]
CN(C)c1nc(NN)nc(Nc2ccc(F)cc2)n1	inactive	
Cc1cc(C)c2oc(C(=O)Nc3ccc(S(=O)(=O)Nc4nccc(C)n4)cc3)cc(=O)c2c1	inactive	
Cc1csc[n+]1CCC1CCCCC1	20 µM (active)	
CNC(=O)Nc1cc(C(C)(C)C)no1	16.4 µM (active)	
OC[C@H]1O[C@@H](c2nc(-c3nc(-c4ccc(F)cc4)no3)cs2)[C@H](O)[C@@H](O)[C@H]1O	inactive	
Cc1ccc(N2C(=O)C(Cc3ccccc3)NC2=S)cc1 (stereo not drawn)	inactive	
O=C(N=C1SC2CS(=O)(=O)CC2N1Cc1ccccc1)c1ccccc1 (stereo not drawn)	inactive	
Cc1ccccc1NC(=S)Nc1cccc([N+](=O)[O-])c1	inactive	
c1ccc(-c2cc(-c3nnc4sc(-c5ccccn5)nn34)[nH]n2)cc1	11.6 µM (active)	
COc1ccc(CCNC(=O)COc2ccc3c(c2)OCO3)cc1	inactive	
COc1ccc(C(CNC(=O)c2cccnc2SC)N2CCOCC2)cc1 (stereo not drawn)	inactive	
COc1ccc(CNC(=O)COC(=O)c2c(C)nn(-c3ccccc3)c2C)cc1OC	inactive	
COc1cc(-c2nnc(NC(=O)CS(=O)(=O)c3ccc(Cl)cc3)o2)cc(OC)c1OC	inactive	
CCCn1c(N)c(C(=O)CSc2nnc(Cc3cccs3)n2C2CC2)c(=O)[nH]c1=O	inactive	
Cc1cc[n+](-c2[nH]c(=O)sc2/C=N/NC(=O)c2ccccc2[O-])cc1C	inactive	
Cc1ccc(/C(N)=N/OC(=O)COc2ccc(Cl)c(C)c2)cc1	inactive	
C=CCO/N=C/C1=C(O)C(C(=O)OC)C(C)(C)CC1=O (stereo not drawn)	inactive	
CCc1ccccc1NC(=O)c1ccc(F)c(S(=O)(=O)NC2CCCCCC2)c1	inactive	
CC(=O)N1Cc2cc(C(=O)NCc3cccc(F)c3)nc(-c3cccc(C4=CCCC4)c3)c2[C@H]1CCO	18.4 µM (active)	
CCOc1ccc2c(c1)c(=O)c(S(=O)(=O)c1ccc(C)cc1)cn2CC	18.4 µM (active)	
CC(=O)Nc1ccc(NC(=O)COc2ncnc3ccccc23)cc1	inactive	

Structure (SMILES)	Potency	activity change, negative = growth inhibition
Nc1nc(/C(=C/CC(=O)O)C(=O)N[C@@H]2C(=O)N3C(C(=O)O)=CCS[C@H]23)cs1	inactive	
COc1cccc(-c2cc(NC(C)=O)c3ncc(-c4cccc(C(C)=O)c4)n3c2)c1	23.1 µM (active)	
Cn1cccc1/C=C1\SC(=O)N(CC(=O)Nc2ccc(F)cc2)C1=O	inactive	
CC(C)NC(=O)N1CCN(c2ccncc2S(=O)(=O)N2CCCCC2)CC1	inactive	
O=c1cc(CO)oc(CN2CCC(Cc3ccccc3)CC2)c1O	inactive	
CCC1CCCCN1CCCNC(=O)C1CCC(Cn2c(=O)[nH]c3ccccc3c2=O)CC1 (stereo not drawn)	inactive	
CC(=O)c1c(-c2ccccc2)c2ccccc2[nH]c1=O	inactive	
c1ccc2cc(C3=NCCN3)ccc2c1	inactive	
CCOC(=O)[C@]12CCCC=C1N(Cc1ccc(Cl)cc1Cl)C(=O)[C@H](CC(=O)N1CCCCC1)C2	20.6 µM (active)	
CCOC(=O)N1CCN(C(=O)C(=O)Nc2sc3c(c2C#N)CC(C)(C)OC3)CC1	inactive	
COc1ccc(N2CCN(C(=O)C3CCN(S(=O)(=O)c4ccc(C)cc4)CC3)CC2)cc1	inactive	
CC(=O)Nc1nonc1-c1nc2ccccc2n1Cc1ccccn1	inactive	
Cc1ccc(NC(=S)NC(NC(=O)Cc2cccc3ccccc23)C(Cl)(Cl)Cl)cc1 (stereo not drawn)	inactive	
CCOC(=O)C1CCCN(S(=O)(=O)c2ccc(-n3cnnn3)c(C)c2)C1 (stereo not drawn)	inactive	
COc1ccccc1C1=CC(=O)C[C@H](c2ccc(F)cc2)C1	inactive	
Cc1cc(C)cc(-n2ccnc2SCC(=O)Nc2nc3ccccc3s2)c1	18.4 µM (active)	
Cc1ccc(S(=O)(=O)N/N=C\c2cc3c(cc2[N+](=O)[O-])OCO3)cc1	10.3 µM (active)	
CCOCc1nnc(NC(=O)CCC2CCCCC2)s1	inactive	
COC(=O)c1sccc1NS(=O)(=O)c1ccc(F)cc1F	inactive	
Cc1ccccc1C(=O)N1CCC(C(=O)Nc2ccc(S(=O)(=O)N(C)C(C)C)cc2)CC1	14.6 µM (active)	
O=C(NCCCc1ccccc1)c1cc(COc2c(F)cccc2F)on1	inactive	
COc1cc(OC)cc(C(=O)NC(C(=O)N2CCC2)C(C)C)c1 (stereo not drawn)	inactive	
Cc1ccc(-n2nnnc2CNC(=O)c2ccccc2C)cc1C	inactive	
COc1ccccc1N1CCN(CC(=O)NCCc2ccc(S(N)(=O)=O)cc2)CC1	inactive	
CC(C)CC(CO)N1CCN(C(=O)c2ccc(Cl)cc2Cl)CCC1=O (stereo not drawn)	inactive	

Structure (SMILES)	Potency	activity change, negative = growth inhibition
COc1cc2c(cc1O)C(SC)=NC(C)(C)C2	25.9 µM (active)	
CC(C)C(NS(=O)(=O)c1cccs1)C(=O)Nc1nc(C(C)(C)C)cs1 (stereo not drawn)	16.4 µM (active)	
O=C(COc1ccc([N+](=O)[O-])cc1)Nc1cccc(C(=O)Nc2ccccc2C(=O)O)c1	inactive	
CCOC(=O)C1CCN(Cc2c(C(=O)N3CCOCC3)nc3c(C)cccn23)CC1	inactive	
CCOC(=O)CCCNC(=O)CN1C(=O)NC(CCc2ccccc2)C1=O (stereo not drawn)	inactive	
Cc1cccn2c(=O)nc(SCC(=O)NCc3ccccc3Cl)nc12	inactive	
CCOc1cc(C(=S)N2CCOCC2)ccc1OS(=O)(=O)c1ccc(Br)cc1	inactive	
COc1ccccc1OCC(=O)Nc1nnc2n1CCS2	inactive	
COCc1[nH][nH]c(=O)c1C=Nc1ccc(F)cc1F	inactive	
COc1ccc(C(C)=O)cc1CSc1nc2nc(C)cc(C)n2n1	inactive	
CCCCN(CC)C(=O)C1CCCN(S(=O)(=O)c2cccc3nsnc23)C1 (stereo not drawn)	25.9 µM (active)	
COc1ccc(C(=O)COC(=O)c2ccc([N+](=O)[O-])s2)cc1OC	inactive	
O=C(NCc1ccccc1)C(c1ccco1)N(C(=O)c1csnn1)c1ccccc1F (stereo not drawn)	inactive	
C/C(CC(=O)NC(C)c1ccccc1)=N\NC(N)=S (stereo not drawn)	inactive	
O=C(NCc1ccc(F)cc1)C1CCN(C(=O)Nc2ccc(F)cc2)CC1	inactive	
NC(=O)CC[C@@H]1NC(=O)[C@@H]2CCCN2C(=O)c2cc([N+](=O)[O-])cc(F)c2NCCC[C@@H](C(N)=O)NC1=O	inactive	
O=C1c2oc3ccccc3c(=O)c2C(c2cccc(O)c2)N1c1ccccn1 (stereo not drawn)	20.6 µM (active)	
CCOC(=O)N1CCC(NC(=O)CCc2ccccc2)CC1	inactive	
CN(C)CCCNC(=O)c1ccc2[nH]c3ccccc3c2c1	inactive	
COc1ccc(NC(=O)CN2C(=O)CSc3ccc(S(=O)(=O)N4CCC(C)CC4)cc32)cc1	inactive	
Cc1ccsc1/C=N/n1c(=S)[nH]nc(C)c1=O	16.4 µM (active)	
Cc1c(Cl)cccc1NC(=S)N(Cc1ccccc1)Cc1cccnc1	inactive	
CCN(c1ccccc1)S(=O)(=O)c1ccc(OCC(=O)N2CCCC2)cc1	inactive	
N#Cc1cccc(CSc2ncnc(N)n2)c1	inactive	
COc1ccc(Cl)cc1N(CC(=O)N/N=C/c1ccc(OCC(N)=O)cc1)S(C)(=O)=O	inactive	

Structure (SMILES)	Potency	activity change, negative = growth inhibition
CC(C)CC(=O)N/C(N)=N/c1nc2ccccc2s1	23.1 µM (active)	
CC(C)(C)NC(=O)C(c1ccc(Cl)cc1)N(CCO)C(=O)c1snc(C(N)=O)c1N (stereo not drawn)	13 µM (active)	
CCC(C)N(C(=O)COC(=O)C1C(C(=O)OC)=C(C)NC(C)=C1C(=O)OC)C1CCS(=O)(=O)C1 (stereo not drawn)	inactive	
COc1cc(OC)c(NC(=O)c2c3c(nn2C)-c2ccccc2SC3)cc1Cl	inactive	
Cc1ccc(C)c(NC(=S)NNC(=S)Nc2ccc(C(C)C)cc2)c1	inactive	
Cc1cccc(C)c1NC(=O)COC(=O)c1ccccc1O	inactive	
S=c1[nH]nc(COc2ccccc2)n1-c1ccccc1	inactive	
Cc1ccc(Cc2c(-c3ccccc3)nc3ccc(Cl)cn23)cc1	inactive	
CN(CC(=O)NCCc1ccccc1)S(=O)(=O)c1cnc[nH]1	inactive	
CC(C)(C)NC(=O)Cn1c(SCC(=O)Nc2nccs2)nc2ccccc21	inactive	
Cc1ccc(S(=O)(=O)N(C)c2ccc(OCC(=O)OCc3ccc(C#N)cc3)cc2)cc1	inactive	
COc1ccc(CN2C(=O)C(CC(=O)NCCN3CCOCC3)CC(C(=O)N(C(C)C)C(C)C)=C2C)cc1 (stereo not drawn)	inactive	
O=C(NCc1ccc2c(c1)OCO2)c1ccc2c(c1)C(=O)N(CC1CCCO1)C2=O (stereo not drawn)	inactive	
C[C@@H]1CN([C@@H](C)CO)C(=O)c2cc(NS(C)(=O)=O)ccc2O[C@@H](C)CCCCO[C@H]1CN(C)C(=O)Nc1ccc2c(c1)OCO2	inactive	
C=CCOc1ccccc1NC(=O)CN1C(=O)CNC1=O	inactive	
Cc1ccc(CN(Cc2cccnc2)C(=S)Nc2cc(Cl)ccc2C)cc1	13 µM (active)	
CC(C)n1c(O)c(N=Nc2ccccn2)c2ccccc21	inactive	
CCn1c(SCC(=O)c2ccc(Cl)s2)nnc1-c1cccs1	inactive	
O=C(Nc1cccc([N+](=O)[O-])c1)Nn1cnnc1	inactive	
CC1CCN(C(=O)COC(=O)CCC(=O)c2cccs2)CC1	inactive	
CCOc1ccc(-n2c(C)nc3c(cnn3-c3ccc(C)cc3)c2=O)cc1	5.17 µM (active)	
COc1cc(OC)cc(-c2c(C#Cc3ccsc3)c3cc(-c4ccc(SC)cc4)ccc3n2C)c1	inactive	
O=S1(=O)C[C@@H](N2CCN(CCO)CC2)[C@H](COCc2ccccc2)N1	inactive	
